Consider 37 molecules from PubChem BioAssay (NCI).

Compounds without any hit were thinned out: in the full panel of roughly 83,000, 20% have a hit.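 Negative percent growth values reflect cell death: -40 means 40% of the cells present at the start died, and -100 means all died.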 A number with no mark means an inactive call. Calls of active or inactive are those of the source. Rule for the calls: active = growth percent below 10; inactive = the rest.

In the experiment the test system is HL-60(TB) leukemia. The experiment in a line: NCI-60 one-dose screen, 48 h (100 = growth as untreated, 0 = no growth, -100 = all killed). Particulars: 10 µM unless noted.
Regarding `N#C/C(=C\c1ccccn1)c1nc2cc(Cl)ccc2s1`, the growth is 52%.

Consider `CCSC(SCC)c1ccc(Cl)cc1`, for which the growth was 116%. For the molecule `O=C(Nc1cccnc1Nc1ccc(Cl)cc1)c1cn(Cc2ccc(F)cc2)nn1`, the growth is 109%. The value for `CCOC(=O)CCC(=O)P(=O)(O)O` was 9.71% (active); that for `C=C(C)[C@@H]1CC[C@]2(C(=O)OCCOCCOCC[P+](c3ccccc3)(c3ccccc3)c3ccccc3)CC[C@]3(C)[C@H](CC[C@@H]4[C@@]5(C)CC[C@H](C)C(C)(C)[C@@H]5CC[C@]43C)[C@@H]12` was -72.5% (active).

On to `Nc1nc(N=Nc2ccc(O)cc2)cc(=O)[nH]1`, for which the growth was 95.6%. Next, `COc1cc(OC)c(C(=O)/C=C/c2cccc(OC(C)=O)c2)cc1CC=C(C)C`: 8.14% (active); `CC(=O)O[C@H]1CC[C@]2(C)[C@H]3CC=C4[C@@H]5CC(C)(C)CC[C@]5(C(=O)NCCNCCNCCN)CC[C@@]4(C)[C@]3(C)CC[C@H]2C1(C)C`: -42.8% (active); `COc1ccc(/C=C/C(=O)c2ccc(Nc3ncnc4ccccc34)cc2)cc1OC`: 75.6%. The value for `Clc1ccc(Nc2nc(Nc3ccc(Cl)cc3)nc(Nc3ccc(-c4cc(-c5cccc(Cl)c5)on4)cc3)n2)cc1` was -50% (active); that for `CC1(C=O)NC(=O)NC1=O` (configuration not stated) was 87.5%. Next, `c1ccc2c[n+](Cc3ccc4ccccc4n3)ccc2c1`: 74.3%; `COc1cc(OC)c(/C=C/C(=O)c2c(N)cc(OC)cc2OC)c(OC)c1`: 12.7%. `COc1ccc(C(O)c2cc3c(N)c(C(=O)Nc4cccc(Cl)c4)sc3nc2C)cc1` (configuration not stated): the growth was 0.332% (active). The value for `Cn1c2c(cc(S(=O)(=O)c3ccccc3)c1=O)CCc1c-2cnn1-c1ccc(Cl)cc1` was 73.1%; that for `CONC1=Nc2cc(NC(N)=NCc3ccccc3)c(N(C)C3CCCCC3)cc2OC1` was 69.5%. The value for `CCN1CCN(c2cc(C)nc(NCc3cc(Nc4ccnc5cc(Cl)ccc45)ccc3F)n2)CC1` was 95.7%. Consider `O=c1oc2ccc(Cl)cc2c(=O)n1-c1ccc(F)cc1F`, for which the growth is -28.8% (active). Next, `Cc1sc2nc(NCCc3cccs3)[nH]c(=O)c2c1C`: 102%; `O=S(=O)(NCCNc1nccc(-c2c(-c3cccc(O)c3)nc3sccn23)n1)c1ccc(F)cc1`: 86.5%.

`C#C[C@]1(O)CC[C@H]2[C@@H]3CC=C4c5nc(Nc6ccccn6)sc5CC[C@]4(C)[C@H]3CC[C@@]21C`: the growth is 10.6%.

Take `CCCC(CCC)(C(N)=O)C(=O)O`: the growth is 104%. The value for `COc1cc2nc(-c3cccc4cccnc34)nc(NC3CCN(Cc4ccccc4)CC3)c2cc1OC` was -63.4% (active); that for `CCOC(=O)c1sc2ncnc(Nc3ccc4c(cnn4C(=O)Nc4ccccc4)c3)c2c1C` was 90.9%. The value for `C=C(Cl)[C@@](Cl)(CBr)CC[C@@H](Br)C(C)(C)Cl` was -68.1% (active); that for `N#C/C(=C\c1cc(O)c(O)c(O)c1)C(N)=O` was 69.5%; that for `O=C(O)c1cc(N=Nc2ccc(-c3ccc(N=Nc4c(S(=O)(=O)O)cc5ccc(Nc6ccccc6)cc5c4O)cc3)cc2)ccc1O` was 98.9%. Next, `COc1cc(Cl)cc(-c2nn(-c3cccc(NC(=O)c4cc(C(F)(F)F)cc(C(F)(F)F)c4)c3)cc2-c2ccncc2)c1`: 84.3%; `CC(C)(C)c1cc(-c2nc3ccc(N4CCN(CCO)CC4)cc3[nH]2)cc(C(C)(C)C)c1O`: 63.5%; `CC(C)=CCC[C@](C)(O)C1CC[C@]2(C)[C@@H]1CC[C@@H]1[C@@]3(C)CC/C(=N\OCCC#N)C(C)(C)[C@@H]3CC[C@]12C` (some centres not stated): 69.3%.

Turning to `COc1ccc2cn3c4ccc(O)cc4[nH]c(=O)c3c2c1`, the growth is -7.42% (active).

Consider `Cn1cc(-c2noc(C(=O)c3cn(C)c4ncccc34)n2)c2ccccc21`, for which the growth is 98.6%. Next, `CCOC1=C(Cl)C(=O)C(OCC)=C(Cl)C1=O`: 52.3%. Take `CC(=O)OCC(=O)C1(O)C(C)CC2C3C=C(C)C4=Cc5c(cnn5-c5ccccc5)CC4(C)C3C(O)CC21C` (configuration not stated): the growth was 14.7%.

With `CC(C)n1cc(C2=C(c3cccc4ccccc34)C(=O)NC2=O)c2cc(Br)ccc21`, the growth is 54.1%.

Consider `C#Cc1cccc(NC(=O)C2CCCCN2C(=O)CCl)c1` (configuration not stated), for which the growth was -31.6% [8.25 µM] (active).

Regarding `COc1ccc(C2CC(n3nnnc3-c3ccccc3)=NN2)cc1` (configuration not stated), the growth was 4.11% (active).
